A collection of fitness landscapes (doi:10.1126/science.1257360)
In all, about 140,000 sequences were measured (“enrichment ratio after two sorts for PhoP signalling”: median about 0, highest 2% from about 11 on). The list comes from a sample in which the highest values are over-represented; it also holds similar and randomly drawn sequences.

B1: PhoQ; a variant is named by its letters at X, in order, P23837 (parent)
chain: MKKLLRLFFPLSLRVRFLLATAAVVLVLSLAYGMVALIGYSVSFDKTTFRLLRGESNLFYTLAKWENNKLHVELPENIDKQSPTMTLIYDENGQLLWAQRDVPWLMKMIQPDWLKSNGFHEIEADVNDTSLLLSGDHSIQQQLQEVREDDDDAEMTHSVAVNVYPATSRMPKLTIVVVDTIPVELKSSYMVWSWFIYVLSANLLLVIPLLWVAAWWSLRPIEALAKEVRELEEHNRELLNPATTRELTSLVRNLNRLLKSERERYDKYRTTLTDLTHSLKTPLXXLQXXLRSLRSEKMSVSDAEPVMLEQISRISQQIGYYLHRASMRGGTLLSRELHPVAPLLDNLTSALNKVYQRKGVNISLDISPEISFVGEQNDFVEVMGNVLDNACKYCLEFVEISARQTDEHLYIVVEDDGPGIPLSKREVIFDRGQRVDTLRPGQGVGLAVAREITEQYEGKIVAGESMLGGARMEVIFGRQHSAPKDE

Variants of: B1
Experiment: enrichment ratio after two sorts for PhoP signalling (ratio (wild type AVST 3.29)); higher = more functional
Conditions: with PhoP (E. coli)

Variant	enrichment ratio
PGAC	≤ 0.25
FIVG	≤ 0.25
QDLS	≤ 0.25
SILG	8.57
PSLG	≤ 0.25
SSLG	16.1
TSLG	14.5
KSLG	≤ 0.25
SRLG	≤ 0.25
YYHP	≤ 0.25
DLTQ	≤ 0.25
ANPT	≤ 0.25
GAMM	14.4
IGGM	≤ 0.25
ITMM	17.7
IPMM	≤ 0.25
HIMM	≤ 0.25
IQMM	≤ 0.25
VHMM	≤ 0.25
TAMM	2.2
IGWM	≤ 0.25
VLMM	≤ 0.25
VAMM	12.8
IGMM	18.5
MRMA	≤ 0.25

Variant	enrichment ratio
HQRH	≤ 0.25
GEDN	≤ 0.25
YNEG	≤ 0.25
KEMR	≤ 0.25
WIRK	≤ 0.25
EEFA	≤ 0.25
YYMT	≤ 0.25
TQCW	0.964
PSYG	≤ 0.25
EPIL	≤ 0.25
LLMM	≤ 0.25
KAMM	≤ 0.25
ISMM	5.78
LAMM	14.3
LTMM	2.28
IAMM	13.5
MTSV	0.634
IESV	≤ 0.25
AHSV	≤ 0.25
AESV	14.8
MDSV	≤ 0.25
ARSV	≤ 0.25
MKSV	≤ 0.25
QRSV	≤ 0.25
QESV	29.9

Variant	enrichment ratio
QPSV	≤ 0.25
TESV	26.1
MESV	24.5
NESV	≤ 0.25
IVVM	≤ 0.25
GAFT	≤ 0.25
TQPA	≤ 0.25
WQTI	≤ 0.25
MSAY	7.95
NSEQ	≤ 0.25
IQME	≤ 0.25
WQME	≤ 0.25
NQMY	≤ 0.25
TQME	17.2
FQMY	≤ 0.25
TQMY	12.5
KHFI	≤ 0.25
MHHY	≤ 0.25
RLFV	≤ 0.25
ALVF	0.451
AWVF	≤ 0.25
ACHF	≤ 0.25
ACVF	11.9
YTVF	0.29
ATVF	16.1

Variant	enrichment ratio
LWTN	≤ 0.25
FKQC	≤ 0.25
IVWE	≤ 0.25
GEIV	8.51
GEIC	45.3
GERC	≤ 0.25
GEFC	≤ 0.25
GEIY	23
GGIY	2.45
GNIS	5.86
GEIS	20.8
GNIY	≤ 0.25
IKLA	≤ 0.25
LNNT	≤ 0.25
FNGW	≤ 0.25
YVPF	≤ 0.25
LTCT	≤ 0.25
FKRE	≤ 0.25
TTCA	9.39
LPWS	≤ 0.25
GDTH	≤ 0.25
LVNA	≤ 0.25
HQNP	≤ 0.25
TKMT	6.64
ANKA	≤ 0.25

Variant	enrichment ratio
ANKK	≤ 0.25
ANMT	12.2
AQMI	≤ 0.25
AIAT	19.3
AQMT	23.8
KKAT	≤ 0.25
MEMT	≤ 0.25
AKAT	3.68
AKMT	52.1
NQMT	≤ 0.25
FGIN	≤ 0.25
RFYE	≤ 0.25
FYWY	≤ 0.25
ITNK	≤ 0.25
QYEG	≤ 0.25
HPNG	≤ 0.25
WHVS	≤ 0.25
TMMI	0.351
WHFQ	1.98
DQQP	≤ 0.25
FHPL	≤ 0.25
LVAW	0.304
KKAR	≤ 0.25
ATMT	≤ 0.25
AIMT	22.8

Variant	enrichment ratio
AKAR	≤ 0.25
AIAR	19.7
VHMT	≤ 0.25
SVWQ	≤ 0.25
KVQS	≤ 0.25
NAFM	≤ 0.25
GTFM	≤ 0.25
MIGM	2.52
KAFM	≤ 0.25
MTFM	17.1
MIFM	15.8
YTFM	≤ 0.25
MKFM	≤ 0.25
MAFM	14.7
DKSF	≤ 0.25
TGQA	3.89
FELW	≤ 0.25
SMQH	14.9
SMTH	4.57
SMPV	≤ 0.25
SMMN	19.5
SMMH	15.6
SMQN	≤ 0.25
SMGH	1.91
SMIV	≤ 0.25

Variant	enrichment ratio
SMKH	≤ 0.25
SMMV	17.9
SMWH	≤ 0.25
SMNL	2.56
NSPY	≤ 0.25
PHRW	≤ 0.25
NLYI	≤ 0.25
HIPQ	≤ 0.25
SEHH	≤ 0.25
NIQH	≤ 0.25
NTWT	≤ 0.25
PEAN	≤ 0.25
VIAY	≤ 0.25
PFVI	≤ 0.25
GNDM	≤ 0.25
GENQ	≤ 0.25
SMFC	≤ 0.25
SMMI	5.18
SMMC	16.1
SMMW	≤ 0.25
DMMC	≤ 0.25
SMMS	14.6
DVQM	≤ 0.25
PNYR	≤ 0.25
AGHK	≤ 0.25

Variant	enrichment ratio
HLLG	≤ 0.25
AADK	≤ 0.25
APLI	0.336
AHLI	4.17
FDLI	≤ 0.25
ADLT	11.3
KDLI	≤ 0.25
TDLI	16.1
AALI	11.9
AILI	1.77
AILT	6.15
ADLA	0.619
ADLI	16.8
WYQF	≤ 0.25
EELG	≤ 0.25
IKSA	≤ 0.25
AVVT	0.37
QMRR	≤ 0.25
ILWV	≤ 0.25
GWVK	≤ 0.25
ANLI	23.1
AYLI	0.332
ANDK	≤ 0.25
PDDN	≤ 0.25
VNIK	≤ 0.25

Variant	enrichment ratio
TWLY	≤ 0.25
IICF	0.792
TICS	13
TICA	12.3
TICE	≤ 0.25
TICV	6.14
TICL	1.53
TICI	2.26
IKEC	≤ 0.25
LHYP	≤ 0.25
KVDK	≤ 0.25
MNSC	≤ 0.25
GISC	11.8
GITC	8.58
TNSR	≤ 0.25
MNSS	0.46
GIFC	≤ 0.25
LNSS	≤ 0.25
TNCA	8.8
TNSS	13.1
TNSC	17.3
TNSI	15.8
TNSK	≤ 0.25
IKVK	≤ 0.25
LLGD	≤ 0.25

Variant	enrichment ratio
MVLD	≤ 0.25
RQIY	≤ 0.25
GQSC	≤ 0.25
GNSC	12.1
GTSC	≤ 0.25
WNPE	≤ 0.25
EPTS	≤ 0.25
SQPA	≤ 0.25
TCCT	7.4
YWCT	≤ 0.25
HEAT	≤ 0.25
HECT	26.3
IQCT	≤ 0.25
IECT	16.6
VFCT	≤ 0.25
NECT	14.1
EECT	≤ 0.25
VECT	12
HELT	≤ 0.25
QECT	6.99
REDM	≤ 0.25
DVPV	≤ 0.25
MSTY	2.56
SPFN	≤ 0.25
ACHR	≤ 0.25

Variant	enrichment ratio
MCHQ	≤ 0.25
FMEW	≤ 0.25
ERFY	≤ 0.25
LRPR	≤ 0.25
LISC	≤ 0.25
HMCL	2.41
SRMT	0.372
QEMT	5.12
STLT	12.3
SLMT	≤ 0.25
STMT	16.6
SWMT	≤ 0.25
SQMT	22.7
SIMT	7.68
KYMT	≤ 0.25
STLA	10.9
SPLT	≤ 0.25
SEMT	20
INDV	≤ 0.25
LNTQ	≤ 0.25
PDCH	≤ 0.25
PGNF	≤ 0.25
DWKT	≤ 0.25
EFCG	≤ 0.25
KSIH	≤ 0.25

Variant	enrichment ratio
KPAG	≤ 0.25
LQSG	≤ 0.25
EPRQ	≤ 0.25
TQPT	≤ 0.25
WMMI	≤ 0.25
IPNH	≤ 0.25
PVYK	≤ 0.25
SGQM	14.7
SGQK	≤ 0.25
RGQM	≤ 0.25
LAQM	≤ 0.25
TQQM	17.5
SMQM	20.4
DWQM	≤ 0.25
TLQM	15.4
FQQM	≤ 0.25
KAQM	≤ 0.25
SMGM	5.78
SMRM	≤ 0.25
IDFL	≤ 0.25
SWLW	≤ 0.25
FYKC	≤ 0.25
FEKG	≤ 0.25
DDSK	≤ 0.25
RTPK	≤ 0.25

Variant	enrichment ratio
TQKM	≤ 0.25
MGAV	5.2
SPQM	≤ 0.25
KYQM	≤ 0.25
SRQM	≤ 0.25
YTQM	≤ 0.25
FCQM	≤ 0.25
TSQM	24
LTQM	≤ 0.25
KSQM	≤ 0.25
TTQM	12.5
FSQM	≤ 0.25
SCQM	30.8
STQM	12.8
